Experiments:
[1] = target: Bromodomain-containing protein 4 (Homo sapiens) (UniProt O60885); conditions: Compound concentration 10.0 uM, Protein concentration 2.0 uM
[2] = target: T1, Transcription intermediary factor 1-alpha (Homo sapiens) (UniProt O15164); conditions: Compound concentration 10.0 uM, Protein concentration 2.0 uM
T1 sequence (whole entry): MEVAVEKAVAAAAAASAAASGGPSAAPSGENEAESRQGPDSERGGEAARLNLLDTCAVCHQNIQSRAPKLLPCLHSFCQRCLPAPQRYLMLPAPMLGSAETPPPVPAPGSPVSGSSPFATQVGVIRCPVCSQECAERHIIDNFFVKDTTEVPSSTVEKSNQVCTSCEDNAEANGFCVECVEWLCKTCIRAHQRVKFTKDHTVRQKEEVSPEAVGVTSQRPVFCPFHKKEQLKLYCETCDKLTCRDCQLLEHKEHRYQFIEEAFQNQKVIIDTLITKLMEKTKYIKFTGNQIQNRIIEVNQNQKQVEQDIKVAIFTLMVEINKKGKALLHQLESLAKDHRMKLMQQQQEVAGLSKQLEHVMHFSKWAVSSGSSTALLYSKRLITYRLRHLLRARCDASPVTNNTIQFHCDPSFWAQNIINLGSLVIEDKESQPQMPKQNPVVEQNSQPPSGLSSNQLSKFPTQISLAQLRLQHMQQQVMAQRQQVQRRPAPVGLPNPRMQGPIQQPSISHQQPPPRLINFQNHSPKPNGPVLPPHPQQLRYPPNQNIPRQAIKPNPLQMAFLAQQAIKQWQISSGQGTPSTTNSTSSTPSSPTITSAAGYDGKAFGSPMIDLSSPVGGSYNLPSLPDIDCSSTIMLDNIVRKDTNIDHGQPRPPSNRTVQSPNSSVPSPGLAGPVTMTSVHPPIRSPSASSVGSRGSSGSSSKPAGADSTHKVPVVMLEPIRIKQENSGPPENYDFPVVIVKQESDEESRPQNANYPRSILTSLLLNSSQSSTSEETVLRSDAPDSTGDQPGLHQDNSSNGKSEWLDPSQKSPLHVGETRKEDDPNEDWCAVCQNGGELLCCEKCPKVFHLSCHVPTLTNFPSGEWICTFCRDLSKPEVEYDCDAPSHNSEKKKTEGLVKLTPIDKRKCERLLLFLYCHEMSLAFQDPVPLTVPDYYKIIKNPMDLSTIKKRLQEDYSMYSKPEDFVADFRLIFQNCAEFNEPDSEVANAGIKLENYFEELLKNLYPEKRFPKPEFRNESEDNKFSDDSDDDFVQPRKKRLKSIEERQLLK

For CCCS(=O)(=O)c1nc(NC2CC2)cc(-c2ccc3c(ccn3C3CC(C)(C)NC(C)(C)C3)c2)n1, the ΔTm [1] was 0.53 °C and the ΔTm [2] was 0.33 °C.

Reference: ChEMBL document CHEMBL4649986, “Chemical probes and inhibitors of bromodomains outside the BET family” (Medchemcomm, 2016)
